Results taken from PubChem BioAssay AID1347426 (Functional Genomics Laboratory (NCATS/FGL), 2020).
About 1,400 (4.5%) of roughly 31,000 sequences were called active. Many of the other results were omitted from the sample, so actives are more common in it than they were. Values without a mark were called inactive.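 The calls were made as follows: active = median seed-adjusted z-score above 1 or below -1; inactive = the rest.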

Test: Novel Modifiers of Survival Motor Neuron (SMN) Protein: Gene Identification via Genome-wide siRNA Screen;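 also: luminescence tracks full-length SMN protein made from the SMN2 reporter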
Conditions: HEK293T SMN2-luciferase reporter, siRNA knockdown, 72 h; actives lie on both sides
Summary of the method: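 HEK293T cells stably carrying an SMN2 promoter/splicing cassette–luciferase reporter were reverse-transfected with 1 pmol siRNA per well (druggable-genome library, 3 siRNAs per gene) and grown 72 h at 37 °C. Luminescence, normalized to negative-control siRNA and log10-transformed, was scored as MAD.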

| Sequence | median seed-adjusted z-score |
| --- | --- |
| GAAUGUAACUUCACAACCATT against ZHX2 | 0.0708 |
| GGACUAUUACAAAUCAAGATT against FLT3 | 0.418 |
| GGGUAACCACUGACAUUCATT against SUPT5H | -4.02 (active) |
| GCCCAGAAGUUUAGGGAAATT against TAP1 | -0.506 |
| GAACCAAGAUCAUUAUGCATT against DNAJC2 | -0.0357 |
| AGCUACAAUUUGAAAGAGATT against RNF144A | -0.185 |
| CCUACCAUCUUGUCCCUAATT against SLC7A6 | -0.0877 |
| CGAACGAGCUAUCACAGAATT against TFB1M | 0.172 |
| GGGCGGUACUUUACAACUATT against KCTD9 | 1.31 (active) |
| GGAGUUGAUUUUAUGAUUATT against RAB30 | 0.395 |
| AGACCACCAAGGUUUCUUUTT against KCNH6 | 0.424 |
| GGCGACAGAUGUGAAAGAATT against LDLR | -0.142 |
| GAAUCUUGCCCGUCUAUAATT against RSC1A1 | 0.438 |
| CAUAGUCCUUGGACAUGUATT against TDRD9 | 0.0754 |
| GAUUAGAUCUAAACAAUCUTT against TTRAP | -0.33 |
| CGACGAUUCGUGCUUAAUATT against MYO5C | 0 |
| GCACAAGCAUUGGAAAUAATT against MAP4 | 1.67 (active) |
| AGACCUAGCAUGGACCAGATT against GUCY2E | 0.61 |
| GUGAGAACUUUGACGAUUATT against PMP2 | 0.00618 |
| CCAGGGACCAAGAGAAAGATT against RCE1 | -1.19 (active) |
| GAAUAUCGGCAGAGAGAUATT against RNF12 | 0.29 |
| GAUGCCCAGUGUCCUGUUATT against PIF1 | -0.0455 |
| GGAAGAACUUUCUCGGUAATT against TIMP2 | 0.0444 |
| GAGAAAUCGUGCUCAGUUATT against CNOT8 | 0.375 |
| GAUUCGCAGUUUAGAUGUUTT against PRKAA2 | -0.194 |
| CAACCAGACUAUUCGGACATT against PPP1R10 | 1.41 (active) |
| GCCUAUGAUUUAGGACUAATT against MNDA | 0.232 |
| GCCUGGAAUUCUACCGCUATT against SLC29A1 | 0.117 |
| CCUCCUCGAUGCCUACAAATT against DIO2 | -0.549 |
| GGUUGUUAGUGGAUCAUCATT against FBXW11 | 0.206 |
